# Experimental data published in PubChem BioAssay AID1159580 (chemical genetic matrix, 2015).
# About 2,000 (36%) of roughly 5,500 compounds were called active. Roughly 18% stayed inconclusive and do not appear here. Some of the results follow. Values without a mark were called inactive. Cut-off read from the data, not from the text of the source: active = normalized growth mostly below about 0.91 (no sharp cut-off); inconclusive = no clear call, values can overlap the other calls; inactive = mostly above about 0.92.
# Test: chemical genetic growth profiling, strain panel (AID 1159580);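 note: tested at 20 µM; growth read once vehicle control cultures reached saturation at 30 °C; 1 = growth at the plate median or of vehicle wells; lower values mean less growth of the strain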
# Conditions: growth OD
# [1] = S. cerevisiae deletion strains, locus YAL013W, strain DEP1, active compounds read low
# [2] = S. cerevisiae deletion strains, locus YBR229C, strain ROT2, active compounds read low
# [3] = S. cerevisiae deletion strains, locus YDL101C, strain DUN1, active compounds read low
# [4] = S. cerevisiae deletion strains, locus YDL134C, strain PPH21, active compounds read low
# [5] = S. cerevisiae deletion strains, locus YDR150W, strain NUM1, active compounds read low
# [6] = S. cerevisiae deletion strains, locus YEL061C, strain CIN8, active compounds read low
# [7] = S. cerevisiae deletion strains, locus YGR078C, strain PAC10, active compounds read low
# [8] = S. cerevisiae deletion strains, locus YHR030C, strain SLT2, active compounds read low
# [9] = S. cerevisiae deletion strains, locus YHR087W, strain rtc3, active compounds read low
# [10] = S. cerevisiae deletion strains, locus YJR043C, strain POL32, active compounds read low
# [11] = S. cerevisiae deletion strains, locus YJR075W, strain HOC1, active compounds read low
# [12] = S. cerevisiae deletion strains, locus YLR039C, strain RIC1, active compounds read low
# [13] = S. cerevisiae deletion strains, locus YLR058C, strain SHM2 (second series), active compounds read low
# [14] = S. cerevisiae deletion strains, locus YLR085C, strain ARP6, active compounds read low
# [15] = S. cerevisiae deletion strains, locus YLR262C, strain YPT6, active compounds read low
# [16] = S. cerevisiae deletion strains, locus YML094W, strain GIM5, active compounds read low
# [17] = S. cerevisiae deletion strains, locus YMR219W, strain ESC1, active compounds read low
# [18] = S. cerevisiae deletion strains, locus YMR263W, strain SAP30, active compounds read low
# [19] = S. cerevisiae deletion strains, locus YMR307W, strain GAS1, active compounds read low
# [20] = S. cerevisiae deletion strains, locus YNL153C, strain GIM3, active compounds read low
# [21] = S. cerevisiae deletion strains, locus YNL298W, strain CLA4 (second series), active compounds read low
# [22] = S. cerevisiae deletion strains, locus YNL322C, strain KRE1, active compounds read low
# [23] = S. cerevisiae deletion strains, locus YNR030W, strain Alg12, active compounds read low
# [24] = S. cerevisiae deletion strains, locus YPL055C, strain LGE1, active compounds read low
# [25] = S. cerevisiae deletion strains, locus YPL241C, strain CIN2, active compounds read low
# [26] = S. cerevisiae deletion strains, locus YPR135W, strain CTF4, active compounds read low
# [27] = S. cerevisiae strains, strain wild type, active compounds read low
structure (smiles),measurement,setting,value
CC12CCC(C1)C(C)(C)C2NC(=O)c1cccs1 (configuration not stated),normalized growth,[1],0.976
same,normalized growth,[2],1.01
same,normalized growth,[3],0.995
same,normalized growth,[4],0.991
same,normalized growth,[5],0.907
same,normalized growth,[6],1.02
same,normalized growth,[7],0.98
same,normalized growth,[8],0.848
same,normalized growth,[9],0.983
same,normalized growth,"S. cerevisiae deletion strains, locus YJL187C, strain SWE1, active compounds read low",0.992
same,normalized growth,[10],0.956
same,normalized growth,[11],0.97
same,normalized growth,[12],1.03
same,normalized growth,[13],0.994
same,normalized growth,[14],0.944
same,normalized growth,[15],1.03
same,normalized growth,[16],0.976
same,normalized growth,[17],0.988
same,normalized growth,[18],0.942
same,normalized growth,[19],0.834
same,normalized growth,[20],1
same,normalized growth,[21],0.983
same,normalized growth,[22],0.987
same,normalized growth,[23],0.995
same,normalized growth,"S. cerevisiae deletion strains, locus YOL006C, strain TOP1, active compounds read low",0.924
same,normalized growth,[24],0.968
same,normalized growth,[25],0.976
same,normalized growth,[26],0.858
same,normalized growth,[27],0.954
CC[N+](C)(C)Cc1ccccc1Br,normalized growth,"S. cerevisiae deletion strains, locus YAL040C, strain CLN3, active compounds read low",0.99
same,normalized growth,"S. cerevisiae deletion strains, locus YCL061C, strain MRC1 (second series), active compounds read low",1.01
same,normalized growth,"S. cerevisiae deletion strains, locus YDR363W, strain ESC2, active compounds read low",0.991
same,normalized growth,"S. cerevisiae deletion strains, locus YER002W, strain NOP16, active compounds read low",0.993
same,normalized growth,[7],0.99
same,normalized growth,"S. cerevisiae deletion strains, locus YNL175C, strain NOP13, active compounds read low",1.01
same,normalized growth,"S. cerevisiae deletion strains, locus YNL197C, strain WHI3, active compounds read low",1.01
same,normalized growth,"S. cerevisiae deletion strains, locus YNL224C, strain SQS1, active compounds read low",0.983
same,normalized growth,"S. cerevisiae deletion strains, locus YOR083W, strain WHI5 (second series), active compounds read low",0.974
same,normalized growth,[24],0.999
same,normalized growth,[25],1.01
O=C(O)CSCCOc1ccccc1,normalized growth,[1],1.01
same,normalized growth,[2],1.01
same,normalized growth,"S. cerevisiae deletion strains, locus YCL061C, strain MRC1, active compounds read low",1
same,normalized growth,[3],0.997
same,normalized growth,[4],1.03
same,normalized growth,[5],0.932
same,normalized growth,[6],1.01
same,normalized growth,[7],1
same,normalized growth,[8],1.07
same,normalized growth,[9],0.998
same,normalized growth,[10],1.01
same,normalized growth,[11],1.02
same,normalized growth,"S. cerevisiae deletion strains, locus YKL190W, strain CNB1, active compounds read low",1.01
same,normalized growth,[12],1.04
same,normalized growth,[13],1.01
same,normalized growth,[14],0.997
same,normalized growth,[15],1.05
same,normalized growth,[16],1.01
same,normalized growth,[17],1
same,normalized growth,[18],1.01
same,normalized growth,[19],1.05
same,normalized growth,[20],1
same,normalized growth,[21],1.02
same,normalized growth,[22],0.997
same,normalized growth,[23],1.02
same,normalized growth,[24],1.09
same,normalized growth,[25],0.994
same,normalized growth,[26],1.17
same,normalized growth,[27],1.02
C[N+](C)(CCOc1ccccc1)Cc1ccccc1,normalized growth,[8],0.888
same,normalized growth,"S. cerevisiae deletion strains, locus YHR079C, strain IRE1, active compounds read low",0.844 (active)
same,normalized growth,"S. cerevisiae deletion strains, locus YJL095W, strain BCK1, active compounds read low",0.869 (active)
same,normalized growth,"S. cerevisiae deletion strains, locus YJR066W, strain TOR1, active compounds read low",0.799 (active)
same,normalized growth,"S. cerevisiae deletion strains, locus YLR113W, strain HOG1, active compounds read low",0.805 (active)
same,normalized growth,"S. cerevisiae deletion strains, locus YNL183C, strain NPR1, active compounds read low",0.788 (active)
same,normalized growth,"S. cerevisiae deletion strains, locus YOR231W, strain MKK1, active compounds read low",0.887
same,normalized growth,"S. cerevisiae deletion strains, locus YPL256C, strain CLN2, active compounds read low",0.812 (active)
